Usually inhibition stands for the drop in the measured response relative to a control, in per cent.

The target in assay [1] is CDK3/Cyclin E (Homo sapiens) (UniProt P24864+Q00526). Particulars: at 1 µM.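 Further: each figure is a mean percent inhibition of the CDK3/cyclin E complex.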
In assay [2] the target is Cyclin-dependent kinase 4 (Homo sapiens) (UniProt P11802). Conditions: at 0.1 µM.
For assay [3] the target is unchanged. Particulars: at 1 µM.
In assay [4] the target is Cyclin-dependent kinase 5 (Homo sapiens) (UniProt Q00535). Particulars: at 0.1 µM.
The target is the same in assay [5]. Conditions: at 1 µM.
Assay [6] deals with Cyclin-dependent kinase 6 (Homo sapiens) (UniProt Q00534). Particulars: at 0.1 µM.
The target is the same in assay [7]. Conditions: at 1 µM.
The target in assay [8] is Dual specificity protein kinase CLK2 (Homo sapiens) (UniProt P49760). Particulars: at 0.1 µM.
The target is the same in assay [9]. Particulars: at 1 µM.
Assay [10] concerns the target Dual specificity protein kinase CLK3 (Homo sapiens) (UniProt P49761). Particulars: at 0.1 µM.

“And” between values parts separate entries of the source, which are not always exact repeats. Equal values may be shown once.

Cyclin-dependent kinase 5 (Homo sapiens), sequence (Q00535 whole entry, looked up): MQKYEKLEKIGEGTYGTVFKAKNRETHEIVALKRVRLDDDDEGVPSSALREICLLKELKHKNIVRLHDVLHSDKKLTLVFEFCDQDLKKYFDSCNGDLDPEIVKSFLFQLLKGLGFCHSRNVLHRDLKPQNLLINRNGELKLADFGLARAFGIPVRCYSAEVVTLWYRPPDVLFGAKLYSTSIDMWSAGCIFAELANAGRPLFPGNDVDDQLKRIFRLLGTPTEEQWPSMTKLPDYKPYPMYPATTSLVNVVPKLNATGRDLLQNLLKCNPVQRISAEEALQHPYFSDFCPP
Dual specificity protein kinase CLK3 (Homo sapiens), sequence (P49761 whole entry, looked up): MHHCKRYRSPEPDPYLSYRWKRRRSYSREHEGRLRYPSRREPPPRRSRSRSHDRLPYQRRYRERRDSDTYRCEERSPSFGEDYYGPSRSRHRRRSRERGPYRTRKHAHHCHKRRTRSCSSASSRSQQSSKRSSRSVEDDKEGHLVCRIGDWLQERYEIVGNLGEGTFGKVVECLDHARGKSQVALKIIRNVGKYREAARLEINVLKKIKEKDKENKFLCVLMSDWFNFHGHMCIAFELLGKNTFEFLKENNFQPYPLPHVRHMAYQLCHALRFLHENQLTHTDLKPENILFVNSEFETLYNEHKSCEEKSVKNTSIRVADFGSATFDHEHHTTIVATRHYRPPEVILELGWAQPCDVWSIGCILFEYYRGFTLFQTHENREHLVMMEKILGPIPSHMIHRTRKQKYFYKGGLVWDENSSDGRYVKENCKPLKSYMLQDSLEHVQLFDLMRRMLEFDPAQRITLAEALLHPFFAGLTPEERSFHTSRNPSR
Cyclin-dependent kinase 6 (Homo sapiens), sequence (Q00534 whole entry): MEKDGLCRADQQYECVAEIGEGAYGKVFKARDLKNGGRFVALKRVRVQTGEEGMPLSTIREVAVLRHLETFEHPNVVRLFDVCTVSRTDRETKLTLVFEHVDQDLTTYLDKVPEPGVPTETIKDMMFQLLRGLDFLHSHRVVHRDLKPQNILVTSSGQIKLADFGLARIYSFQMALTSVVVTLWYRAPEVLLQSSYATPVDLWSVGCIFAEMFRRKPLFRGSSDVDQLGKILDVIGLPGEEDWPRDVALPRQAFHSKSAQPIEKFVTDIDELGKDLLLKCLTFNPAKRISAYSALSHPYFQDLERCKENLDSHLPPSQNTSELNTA
Dual specificity protein kinase CLK2 (Homo sapiens), sequence (P49760 whole entry, looked up): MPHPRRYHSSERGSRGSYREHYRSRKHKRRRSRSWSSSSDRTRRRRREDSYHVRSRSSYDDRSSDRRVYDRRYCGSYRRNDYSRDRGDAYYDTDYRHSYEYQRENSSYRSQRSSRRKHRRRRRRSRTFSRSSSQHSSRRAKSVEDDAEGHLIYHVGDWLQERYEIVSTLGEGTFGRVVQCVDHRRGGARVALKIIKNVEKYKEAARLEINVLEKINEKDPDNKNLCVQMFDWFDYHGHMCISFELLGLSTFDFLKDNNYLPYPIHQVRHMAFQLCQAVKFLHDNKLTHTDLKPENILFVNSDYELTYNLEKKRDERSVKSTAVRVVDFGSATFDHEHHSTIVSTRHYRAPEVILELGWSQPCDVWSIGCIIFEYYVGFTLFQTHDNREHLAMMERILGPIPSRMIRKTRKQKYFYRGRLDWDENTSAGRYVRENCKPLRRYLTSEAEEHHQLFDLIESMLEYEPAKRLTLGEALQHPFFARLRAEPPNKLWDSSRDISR
Cyclin-dependent kinase 4 (Homo sapiens), sequence (P11802 whole entry): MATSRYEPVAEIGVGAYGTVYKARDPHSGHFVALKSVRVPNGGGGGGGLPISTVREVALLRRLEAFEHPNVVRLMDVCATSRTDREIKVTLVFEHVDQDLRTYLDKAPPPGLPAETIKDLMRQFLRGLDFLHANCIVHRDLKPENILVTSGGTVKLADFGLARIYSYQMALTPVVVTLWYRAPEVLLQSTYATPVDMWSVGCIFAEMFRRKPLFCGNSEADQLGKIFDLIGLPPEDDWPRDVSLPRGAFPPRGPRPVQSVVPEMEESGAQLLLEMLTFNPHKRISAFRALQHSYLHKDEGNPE
CDK3/Cyclin E (Homo sapiens), sequence (P24864 whole entry, looked up): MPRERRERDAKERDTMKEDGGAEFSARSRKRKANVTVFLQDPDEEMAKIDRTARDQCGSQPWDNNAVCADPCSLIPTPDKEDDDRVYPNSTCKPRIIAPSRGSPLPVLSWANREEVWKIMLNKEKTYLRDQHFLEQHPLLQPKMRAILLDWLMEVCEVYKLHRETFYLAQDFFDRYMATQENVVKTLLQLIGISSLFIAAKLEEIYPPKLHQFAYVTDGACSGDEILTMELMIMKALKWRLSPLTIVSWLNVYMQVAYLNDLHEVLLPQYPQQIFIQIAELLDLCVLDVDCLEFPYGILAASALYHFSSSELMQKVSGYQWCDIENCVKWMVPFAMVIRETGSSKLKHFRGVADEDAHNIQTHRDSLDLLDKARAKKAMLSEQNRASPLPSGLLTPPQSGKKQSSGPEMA
CDK3/Cyclin E (Homo sapiens), sequence (Q00526 whole entry, looked up): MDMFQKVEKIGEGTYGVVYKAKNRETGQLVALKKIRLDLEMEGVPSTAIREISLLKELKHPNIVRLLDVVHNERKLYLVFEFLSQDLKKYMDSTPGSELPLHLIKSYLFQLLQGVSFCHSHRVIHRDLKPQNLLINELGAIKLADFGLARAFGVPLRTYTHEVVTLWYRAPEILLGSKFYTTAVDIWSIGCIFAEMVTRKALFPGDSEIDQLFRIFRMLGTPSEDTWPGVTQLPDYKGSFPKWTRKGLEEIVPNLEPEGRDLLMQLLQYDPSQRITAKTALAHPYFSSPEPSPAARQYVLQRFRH

For the compound `N#Cc1cccc(Nc2ncc(-c3ccccc3)o2)c1`, the inhibition was 40.2% in assay [1]; 3.86% in assay [2]; 26.7% in assay [3]; 4.45% in assay [4]; 30.5% in [5]; 21.9% in assay [6]. Besides, the inhibition in assay [7] came to 63%; in [8] it was 1.44%; in assay [9] it was 9.1%; in assay [10] it was 1.7%.
Take `COC(=O)Nc1nc2cc(Oc3ccc(NC(=O)Nc4ccccc4)cc3)ccc2[nH]1`: the inhibition is -3.23% in assay [1]; 0.66% in assay [2]; 1.41% in assay [3]; 0.28% in [4]; 0.86% in assay [5]; 0.73% in [6]. The inhibition is -1.23% in assay [7], 1.75% in assay [8], -1.36% in [9] and 1.37% in assay [10].
On to `COc1ccccc1-c1cc(/C=C2\C(=O)Nc3ncc(Br)cc32)cc(Br)c1O`, for which the inhibition in [1] came to 1.11%; in [2], 5.08%; in assay [3], 7.62%; in assay [4], 4.84%; in assay [5] it was 4.91%; in assay [6] it was 1.08%. Moreover, the inhibition in assay [7] was found to be 6.64%; in [8] it was 1.63%; in assay [9], 5.09%; in assay [10], 2.35%.
In the case of `COc1ccc(-c2nn3ncccc3c2-c2ccnc(Nc3ccc(F)c(F)c3)n2)cc1`, the inhibition came to 0.42% in assay [1]; 0.25% in assay [2]; 1.71% in [3]; 0.48% in [4]; 1.15% in assay [5]; 5.13% in [6]. Further, the inhibition in assay [7] is 3.48%; in assay [8] it was -1.03%; in assay [9] it was 0.41%; in assay [10], 2.08%.
Consider `O=C(O[C@H]1CN[C@H](C#Cc2cc3ncnc(Nc4ccc5c(cnn5Cc5ccccc5)c4)c3s2)C1)N1CCOCC1`, for which the inhibition in assay [1] is -1.05%; in [2], 0.36%; in [3], 3.2%; in assay [4] it was 2.53%; in assay [5], 3.35%; in assay [6] it was -1.23%. In addition, the inhibition in assay [7] is 0.26%; in assay [8] it was -1.51%; in assay [9], -0.74%; in assay [10], -0.96%.
Take `CN1CCC(C(=O)Nc2n[nH]c3nc(-c4ccc(O)cc4)c(Br)cc23)CC1`: the inhibition in assay [1] is 56.1% and 53.4%; in [2] it was 48% and 51.8%; in [3], 76.6% and 78.3%; in assay [4] it was 0.17% and 1.86%; in assay [5], 13.3% and 11.5%; in assay [6], 36.9% and 34.2%. For the same compound, the inhibition was 76.5% and 74% in assay [7]; 2.03% and 1.85% in [8]; 3.04% and 2.87% in assay [9]; -1.53% and 0.88% in assay [10].
As for `CNC(=O)c1cncc(/C=C/c2ccccc2C)c1`, the inhibition in assay [1] turned out to be 0.23%; in assay [2], 1.9%; in assay [3] it was 7.47%; in [4], 4.11%; in assay [5] it was 10.4%; in assay [6], 3.69%. For the same compound, the inhibition was 4.46% in assay [7], 2.83% in assay [8], 2.46% in assay [9] and 1.79% in assay [10].
Take `CCOc1ccc2c(-c3ccnc(Nc4cc(OC)cc(C(F)(F)F)c4)n3)cnn2n1`: the inhibition in assay [1] amounted to 3.56%; in assay [2] it was 1.15%; in [3], 6.68%; in [4] it was 2.44%; in assay [5], 9.18%; in assay [6], 2.68%. In addition, the inhibition amounted to 7.59% in assay [7], 81.2% in [8], 96.3% in assay [9] and 3.69% in assay [10].
Turning to `Nc1nonc1-c1nc2cnccc2n1C1CC1`, the inhibition in assay [1] is 4.03% and 3.32%; in [2], 1.99% and -2.13%; in [3], 2.95% and -0.61%; in [4], 3.26% and -1.62%; in assay [5] it was 16.6% and 12.1%; in assay [6] it was 0.11% and -4.39%. Also, the inhibition is 1.22% and -0.23% in [7]; 0.67% and 3.19% in [8]; 17% and 19% in [9]; 1.8% and -2.05% in assay [10].
Regarding `NC(=O)c1ccc2c(-c3ccnc(NCCCO)n3)c(-c3ccc(F)cc3)nn2c1`, the inhibition in assay [1] was -1.28%; in [2] it was 3.3%; in assay [3] it was 4.76%; in assay [4] it was 0.91%; in assay [5], 0.98%; in assay [6] it was -6.31%. The inhibition in assay [7] was 1.97%; in assay [8] it was 2.88%; in assay [9], 2.32%; in [10], 0.97%.
Take `COc1cc2c(cc1Nc1nc(Nc3cccc(F)c3C(N)=O)c3cc[nH]c3n1)N(C(=O)CN1CCN(C(C)C)CC1)CC2`: the inhibition in assay [1] is -0.76%; in assay [2], 1.15%; in assay [3], 1.2%; in [4], 0.64%; in assay [5] it was 0.27%; in assay [6] it was -4.06%. In addition, the inhibition in [7] was -0.78%; in assay [8] it was 6.86%; in assay [9] it was 45.4%; in assay [10], 0.88%.
`COc1c(C(N)=O)cc(-c2ccc(Cl)cc2)cc1-c1ccc(S(N)(=O)=O)cc1`: the inhibition in assay [1] is -0.77%; in assay [2], 3.98%; in assay [3], 3.06%; in assay [4] it was 0.65%; in assay [5], 0.17%; in [6], -0.9%. For the same compound, the inhibition in assay [7] was -0.36%; in assay [8] it was 3.22%; in assay [9] it was 5.16%; in [10], 0.71%.
`O=C1Nc2ccccc2/C1=C1\CCc2cc(O)ccc21`: the inhibition in assay [1] amounted to 2.91%; in assay [2], 3.57%; in assay [3], 7.74%; in assay [4], 1.5%; in [5] it was 7.54%; in assay [6], 3.57%. Further, the inhibition worked out at 30.5% in assay [7], 2.81% in [8], 13.6% in [9] and 1.61% in [10].
Consider `COc1cccc(Nc2nccc(-c3cnn4ncccc34)n2)c1`, for which the inhibition in assay [1] stood at 91.4%; in assay [2] it was 56.5%; in assay [3] it was 76.9%; in [4], 59.3%; in [5] it was 78%; in assay [6], 49.5%. Moreover, the inhibition came to 80.5% in assay [7], 93.9% in assay [8], 98.2% in assay [9] and 23.2% in [10].
In the case of `CS(=O)(=O)CCNCc1ccc(-c2ccc3ncnc(Nc4ccc(OCc5cccc(C(F)(F)F)c5)cc4)c3c2)o1`, the inhibition in assay [1] was found to be 1.01%; in [2], 3.72%; in assay [3], 2.89%; in assay [4], 0.15%; in assay [5], 0.08%; in assay [6] it was 0.44%. For the same compound, the inhibition in assay [7] came to 1.5%; in assay [8], 0.99%; in assay [9], 1.97%; in assay [10], 1.09%.

The values are drawn from ChEMBL document CHEMBL1961873, “Compounds: GSK PKIS; Assays: Nanosyn kinase panel” (2012).
